We go through seven molecules from PubChem BioAssay (NCI).

This is part of a sample that, as a whole, favours compounds with a hit. Of some 83,000 tested, about 20% had one in any assay.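 Single-dose data. Exposure time 48 hours. Values below 10 considered active.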 Unmarked numbers belong to inactive results. Calls of active or inactive are those of the source.

Some test systems named below: SK-MEL-2 melanoma; EKVX NSCLC; SN12C renal; UO-31 renal; TK-10 renal; ACHN renal; CAKI-1 renal; A498 renal; CCRF-CEM leukemia; MOLT-4 leukemia; SR leukemia; RPMI-8226 leukemia; OVCAR-8 ovarian; OVCAR-5 ovarian; OVCAR-4 ovarian; SK-OV-3 ovarian; IGROV1 ovarian; OVCAR-3 ovarian; HS 578T breast; NCI/ADR-RES ovarian.
Test in all cases: NCI-60 one-dose screen, 48 h (100 = growth as untreated, 0 = no growth, -100 = all killed)
Holding throughout (conditions): 10 µM unless noted

With `CN1CCN(CCCNC(=O)c2c3c(n4ccccc24)C(=O)c2ncccc2C3=O)CC1`, the growth with SK-MEL-2 melanoma was 9.41% (active); with EKVX NSCLC, 24%; in the assay on SN12C renal, -48.5% (active); with UO-31 renal it was 32.2%; in the assay on TK-10 renal it was 56.7%; in the assay with ACHN renal, 7.62% (active). In addition, the growth in the assay with CAKI-1 renal is 75.4%; with A498 renal, 45.8%; in the assay on CCRF-CEM leukemia, -11.5% (active); in the assay with MOLT-4 leukemia, -35.1% (active); in the assay on SR leukemia, -8.6% (active); in the assay with RPMI-8226 leukemia it was 29.4%. In addition, the growth with OVCAR-8 ovarian is -9.12% (active); in the assay on OVCAR-5 ovarian it was 39.4%; in the assay with OVCAR-4 ovarian it was -100% (active); in the assay on SK-OV-3 ovarian it was 28.6%; in the assay on IGROV1 ovarian, -24.6% (active); in the assay on OVCAR-3 ovarian it was -10.7% (active). Also, the growth with HS 578T breast was 61.2%; with NCI/ADR-RES ovarian it was 40.9%.

As to `CCN(CC)CCN1C(=O)c2c(c(C)c3c(oc4cc(OC)ccc43)c2C)C1=O`, the growth in the assay with SK-MEL-2 melanoma was 101%; in the assay on EKVX NSCLC it was 93.5%; with SN12C renal, 32.2%; in the assay with UO-31 renal, -43.7% (active); in the assay on TK-10 renal, 100%; in the assay on ACHN renal, 51%. Also, the growth in the assay with CAKI-1 renal was 78.2%; with A498 renal it was 108%; in the assay on CCRF-CEM leukemia, -10.9% (active); in the assay on MOLT-4 leukemia, 61.1%; with SR leukemia, 29.3%; in the assay on RPMI-8226 leukemia it was 88.1%. Also, the growth in the assay with OVCAR-8 ovarian is 90.6%; with OVCAR-5 ovarian it was 94.2%; in the assay with OVCAR-4 ovarian, 73.8%; in the assay with SK-OV-3 ovarian, 115%; in the assay on IGROV1 ovarian, 42.2%; with OVCAR-3 ovarian, 112%. Also, the values for the growth in the assay with HS 578T breast and in the assay on NCI/ADR-RES ovarian were 118% and 86.2%, respectively.

As for `CC(C)=CCC[C@](C)(O)C1CC[C@]2(C)[C@@H]1CC[C@@H]1[C@@]3(C)CC/C(=N\OCCC#N)C(C)(C)[C@@H]3CC[C@]12C` (stereo not given in full), the growth in the assay on SK-MEL-2 melanoma is 100%; with EKVX NSCLC it was 72.4%; in the assay with SN12C renal, 80%; in the assay with UO-31 renal, 60.5%; in the assay with TK-10 renal it was 105%; with ACHN renal it was 90.3%. Besides, the growth with CAKI-1 renal is 77.5%; in the assay with A498 renal, 72.8%; in the assay with CCRF-CEM leukemia it was 75.8%; in the assay on MOLT-4 leukemia, 77.5%; in the assay on SR leukemia, 61.6%; in the assay on RPMI-8226 leukemia, 36%. For the same molecule, the growth is 85.1% in the assay on OVCAR-8 ovarian; 99.1% in the assay with OVCAR-5 ovarian; 79.9% in the assay on OVCAR-4 ovarian; 84.3% in the assay with SK-OV-3 ovarian; 97.4% in the assay on IGROV1 ovarian; 93.2% in the assay on OVCAR-3 ovarian. For the same molecule, the growth with HS 578T breast is 92.9%; in the assay with NCI/ADR-RES ovarian it was 97.7%.

Regarding `COc1nc2ccccc2cc1/C=C1/C=C(c2ccccc2)NC1=O`, the growth is 19% in the assay with SK-MEL-2 melanoma; 52.5% with EKVX NSCLC; 40.6% in the assay on SN12C renal; 41.2% in the assay with UO-31 renal; 87.5% with TK-10 renal; 40.9% in the assay with ACHN renal. Besides, the growth was 31.9% with CAKI-1 renal; 35.9% in the assay on A498 renal; 41.1% in the assay with CCRF-CEM leukemia; 21.5% with MOLT-4 leukemia; 20% in the assay on SR leukemia; 53.7% with RPMI-8226 leukemia. Besides, the growth in the assay with OVCAR-8 ovarian was 44.8%; in the assay on OVCAR-5 ovarian, 85.4%; in the assay with OVCAR-4 ovarian, 65%; in the assay with SK-OV-3 ovarian it was 50.3%; in the assay on IGROV1 ovarian, 39%; with OVCAR-3 ovarian, 17.2%. The growth with HS 578T breast was 25.8%; in the assay on NCI/ADR-RES ovarian, 32.8%.

As to `O=C1/C(=C/c2ccc(Br)cc2)COc2ccc(O)cc21`, the growth was 107% with SK-MEL-2 melanoma; 98.5% with EKVX NSCLC; 73.3% with SN12C renal; 47.9% with UO-31 renal; 99.1% in the assay on TK-10 renal; 86.7% in the assay with ACHN renal. For the same molecule, the growth in the assay on CAKI-1 renal was 80.1%; in the assay with A498 renal it was 103%; in the assay on CCRF-CEM leukemia, 1.32% (active); in the assay on MOLT-4 leukemia it was 16.6%; in the assay with SR leukemia, 12.1%; with RPMI-8226 leukemia it was -23.7% (active). In addition, the growth is 79.1% with OVCAR-8 ovarian; 94.8% in the assay on OVCAR-5 ovarian; 97.9% in the assay with OVCAR-4 ovarian; 120% with SK-OV-3 ovarian; 84.3% in the assay on IGROV1 ovarian; 96.8% in the assay on OVCAR-3 ovarian. Besides, the growth in the assay on HS 578T breast was 96.2%; in the assay with NCI/ADR-RES ovarian, 94.6%.

Regarding `Cc1cc(C(=O)Nc2cc(Nc3ncccc3-c3ncnc4nc[nH]c34)ccc2F)cc(C(C)(C)C#N)c1`, the growth with SK-MEL-2 melanoma was 8.76% (active); with EKVX NSCLC, 56%; with SN12C renal it was 50.6%; in the assay on UO-31 renal, 10.1%; in the assay on TK-10 renal, 60.8%; in the assay on ACHN renal, 30.5%. Besides, the growth with CAKI-1 renal is 25.1%; with A498 renal, -22.8% (active); in the assay with CCRF-CEM leukemia, 42.4%; in the assay with MOLT-4 leukemia it was 53.2%; with SR leukemia, 32.1%; in the assay on RPMI-8226 leukemia it was 24%. Further, the growth in the assay with OVCAR-8 ovarian was 39.9%; in the assay on OVCAR-5 ovarian it was 30.3%; with OVCAR-4 ovarian it was 53.2%; in the assay with SK-OV-3 ovarian, 87%; in the assay on IGROV1 ovarian, 3.72% (active); in the assay with OVCAR-3 ovarian, 52.1%. Also, the growth was 44.6% with HS 578T breast and 49.9% in the assay with NCI/ADR-RES ovarian.

For the molecule `COc1ccc(Nc2nccc(Nc3ccc4[nH]ncc4c3)n2)cc1`, the growth in the assay with SK-MEL-2 melanoma was 29.8%; in the assay with EKVX NSCLC, 50.9%; in the assay on SN12C renal it was 43.4%; in the assay on UO-31 renal, 15.9%; in the assay with TK-10 renal it was 19.3%; in the assay with ACHN renal it was 29.2%. The growth in the assay with CAKI-1 renal was 38.3%; with A498 renal, 36.5%; in the assay on CCRF-CEM leukemia, -1.69% (active); in the assay with MOLT-4 leukemia, 1.45% (active); with SR leukemia it was 4.38% (active); in the assay on RPMI-8226 leukemia, 2.72% (active). For the same molecule, the growth in the assay on OVCAR-8 ovarian was 9.36% (active); in the assay with OVCAR-5 ovarian, 52.1%; with OVCAR-4 ovarian, 33.3%; in the assay with SK-OV-3 ovarian, 52.1%; in the assay on IGROV1 ovarian, 50.6%; with OVCAR-3 ovarian, 48.9%. Moreover, the growth with HS 578T breast is 46.7%; in the assay on NCI/ADR-RES ovarian, 17.7%.
